Laboratory results: PubChem BioAssay (NCI)
This is part of a sample that, as a whole, favours compounds with a hit. Of some 83,000 tested, about 20% had one in any assay.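 Compound tested at a single concentration for 48 hours in 96-well plates; a percent growth value below 10 was scored as active.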 Active and inactive are the calls of the source.

Experiments:
Experiment in all cases: NCI-60 one-dose screen, 48 h (100 = growth as untreated, 0 = no growth, -100 = all killed)
Settings in all cases: 10 µM
SR leukemia = test system: SR leukemia
RPMI-8226 leukemia = test system: RPMI-8226 leukemia
OVCAR-8 ovarian = test system: OVCAR-8 ovarian
OVCAR-5 ovarian = test system: OVCAR-5 ovarian
OVCAR-4 ovarian = test system: OVCAR-4 ovarian
SK-OV-3 ovarian = test system: SK-OV-3 ovarian
IGROV1 ovarian = test system: IGROV1 ovarian
OVCAR-3 ovarian = test system: OVCAR-3 ovarian
HS 578T breast = test system: HS 578T breast
NCI/ADR-RES ovarian = test system: NCI/ADR-RES ovarian

Measured: growth

CNC(=O)c1cc(Oc2ccc3c(c2)sc2nc(-c4ccc(N)cc4)cn23)ccn1
inactive: SR leukemia 28.3% | RPMI-8226 leukemia 40.5% | OVCAR-8 ovarian 10.9% | OVCAR-5 ovarian 64.2% | OVCAR-4 ovarian 59.7% | SK-OV-3 ovarian 21.2% | IGROV1 ovarian 31.6% | HS 578T breast 54.9% | NCI/ADR-RES ovarian 11.2%
active: OVCAR-3 ovarian 1.42%

CNS(=O)(=O)Oc1ccc(-c2ccc3occc3c2)cc1
inactive: SR leukemia 111% | RPMI-8226 leukemia 109% | OVCAR-8 ovarian 99.5% | OVCAR-5 ovarian 88.8% | OVCAR-4 ovarian 98.4% | SK-OV-3 ovarian 111% | IGROV1 ovarian 99.8% | OVCAR-3 ovarian 107% | HS 578T breast 110% | NCI/ADR-RES ovarian 102%

COc1cc(C2C(C#N)=C(N)Oc3cc(O)ccc32)cc(OC)c1OC (centres undefined)
active: OVCAR-3 ovarian -38.2%
inactive: SR leukemia 11.4% | RPMI-8226 leukemia 15.5% | OVCAR-8 ovarian 34.4% | OVCAR-5 ovarian 35.5% | OVCAR-4 ovarian 49.7% | SK-OV-3 ovarian 44.2% | IGROV1 ovarian 34.9% | HS 578T breast 20% | NCI/ADR-RES ovarian 38.4%

CCCCC/C=C/C/C=C/CCCCCCCC1=NC(C)(C)CN1C(C)C
active: SR leukemia 2.99% | RPMI-8226 leukemia -35.7% | IGROV1 ovarian 8.27%
inactive: OVCAR-8 ovarian 28.3% | OVCAR-5 ovarian 62.9% | OVCAR-4 ovarian 27.2% | SK-OV-3 ovarian 68.1% | OVCAR-3 ovarian 17.4% | HS 578T breast 26.7% | NCI/ADR-RES ovarian 37.1%

COc1cc(NC(=O)Nc2cnc(Nc3ccc(N4CCOCC4)cc3)nc2Oc2cccc(OC)c2)cc(OC)c1
inactive: SR leukemia 46.1% | RPMI-8226 leukemia 53.3% | OVCAR-5 ovarian 96.5% | OVCAR-4 ovarian 13.7% | SK-OV-3 ovarian 42.2% | IGROV1 ovarian 43.4% | OVCAR-3 ovarian 41.7% | HS 578T breast 23.2% | NCI/ADR-RES ovarian 61%
active: OVCAR-8 ovarian -10.8%

COc1cc2cc(Oc3ccc(NC(=O)c4cccc(C(F)(F)F)c4)cc3)c(C)nc2cc1OC
inactive: SR leukemia 28% | RPMI-8226 leukemia 17.5% | OVCAR-8 ovarian 42.5% | OVCAR-5 ovarian 70.2% | OVCAR-4 ovarian 43.2% | SK-OV-3 ovarian 23.4% | IGROV1 ovarian 36.1% | OVCAR-3 ovarian 15% | HS 578T breast 41.2% | NCI/ADR-RES ovarian 26%

CCOC(=O)CC(S(=O)(=O)c1ccccc1)S(=O)(=O)c1ccccc1
inactive: SR leukemia 89.1% | RPMI-8226 leukemia 97.4% | OVCAR-8 ovarian 103% | OVCAR-5 ovarian 109% | OVCAR-4 ovarian 94% | SK-OV-3 ovarian 112% | IGROV1 ovarian 107% | OVCAR-3 ovarian 63.1% | HS 578T breast 105% | NCI/ADR-RES ovarian 104%

COc1ccc(C(=O)c2cc3c(OC)c(OC)c(OC)cc3[nH]2)cc1
inactive: RPMI-8226 leukemia 31.4% | OVCAR-8 ovarian 62.8% | OVCAR-5 ovarian 68.4% | OVCAR-4 ovarian 62.7% | SK-OV-3 ovarian 86.4% | IGROV1 ovarian 35% | OVCAR-3 ovarian 45.1% | HS 578T breast 51.8% | NCI/ADR-RES ovarian 18.6%
active: SR leukemia -47.8%

COc1cc(-c2nn(-c3cccc(NC(=O)CCN4CCN(c5ccccc5)CC4)c3)cc2-c2ccncc2)ccc1Cl
inactive: RPMI-8226 leukemia 20.6% | OVCAR-8 ovarian 22.6% | OVCAR-5 ovarian 47.5% | OVCAR-4 ovarian 34% | SK-OV-3 ovarian 26.7% | IGROV1 ovarian 32.7% | OVCAR-3 ovarian 16.2% | HS 578T breast 31.8% | NCI/ADR-RES ovarian 21%
active: SR leukemia 4.54%

C[n+]1c2ccccc2nc2ccccc21
active: RPMI-8226 leukemia -17.2% | OVCAR-3 ovarian 4.06% | HS 578T breast -12.1% | NCI/ADR-RES ovarian 8.6%
inactive: SR leukemia 25.9% | OVCAR-8 ovarian 10.3% | OVCAR-5 ovarian 42.1% | OVCAR-4 ovarian 21.9% | SK-OV-3 ovarian 52% | IGROV1 ovarian 11%

CCOC(=O)c1cc(C(=O)c2ccc(Cl)cc2)n2ccc(-c3cc[n+](CC(=O)c4ccc(OC)cc4)cc3)cc12
active: SR leukemia -27.2%
inactive: RPMI-8226 leukemia 23.4% | OVCAR-8 ovarian 76.7% | OVCAR-5 ovarian 112% | OVCAR-4 ovarian 29.7% | SK-OV-3 ovarian 91.1% | IGROV1 ovarian 93.2% | OVCAR-3 ovarian 37.4% | HS 578T breast 83.2% | NCI/ADR-RES ovarian 88.8%

COc1cc2c(Nc3ccc(S(N)(=O)=O)cc3)ncnc2c(OC)c1OC
inactive: SR leukemia 99.9% | RPMI-8226 leukemia 99.1% | OVCAR-8 ovarian 106% | OVCAR-5 ovarian 105% | OVCAR-4 ovarian 102% | SK-OV-3 ovarian 75.5% | IGROV1 ovarian 96.1% | OVCAR-3 ovarian 90.4% | HS 578T breast 96% | NCI/ADR-RES ovarian 96.5%

CC[C@@H]1NC(=O)[C@H]([C@H](O)[C@H](C)C/C=C/c2ccc(CN3C(=O)CCCC3=O)cc2)N(C)C(=O)[C@H](C(C)C)N(C)C(=O)[C@H](CC(C)C)N(C)C(=O)[C@H](CC(C)C)N(C)C(=O)[C@@H](C)NC(=O)[C@H](C)NC(=O)[C@H](CC(C)C)N(C)C(=O)[C@H](C(C)C)NC(=O)[C@H](CC(C)C)N(C)C(=O)CN(C)C1=O
active: SR leukemia -2.59% | RPMI-8226 leukemia 9.26%
inactive: OVCAR-8 ovarian 68.4% | OVCAR-5 ovarian 83.8% | OVCAR-4 ovarian 53.9% | SK-OV-3 ovarian 74.9% | IGROV1 ovarian 58.2% | OVCAR-3 ovarian 54.4% | HS 578T breast 73.9%

COc1ccc(-c2cc(-c3ccc(Cl)cc3)nc(SCCCCCCC(=O)NO)n2)cc1OC
active: RPMI-8226 leukemia -9.15%
inactive: SR leukemia 21.3% | OVCAR-8 ovarian 51.5% | OVCAR-5 ovarian 56.2% | OVCAR-4 ovarian 70.5% | SK-OV-3 ovarian 58.2% | IGROV1 ovarian 35.9% | OVCAR-3 ovarian 75.5% | HS 578T breast 63.7% | NCI/ADR-RES ovarian 20%

COc1cc(-c2nn(-c3cccc(NC(=O)NCCNC(=O)c4ccccc4)c3)cc2-c2ccncc2)ccc1Cl
inactive: OVCAR-5 ovarian 33% | OVCAR-4 ovarian 26.6% | SK-OV-3 ovarian 33.6% | IGROV1 ovarian 28.1% | OVCAR-3 ovarian 21.1% | HS 578T breast 30.9% | NCI/ADR-RES ovarian 46.1%
active: SR leukemia 5.61% | RPMI-8226 leukemia 5.06% | OVCAR-8 ovarian 8.83%

Nc1ccc(/C=N/Nc2ccnc3c(O)cccc23)c2cccnc12
active: SR leukemia 2.19%
inactive: RPMI-8226 leukemia 31.8% | OVCAR-8 ovarian 14.4% | OVCAR-5 ovarian 107% | OVCAR-4 ovarian 30.5% | SK-OV-3 ovarian 85.7% | IGROV1 ovarian 60.2% | OVCAR-3 ovarian 20% | HS 578T breast 63.9% | NCI/ADR-RES ovarian 30.6%

COc1cc2cc(Oc3ccc(NC(=O)c4cc(C(F)(F)F)cc(C(F)(F)F)c4)cc3)c(C)nc2cc1OC
inactive: SR leukemia 52.8% | RPMI-8226 leukemia 17.7% | OVCAR-8 ovarian 48.2% | OVCAR-5 ovarian 67.7% | OVCAR-4 ovarian 52.4% | SK-OV-3 ovarian 44.5% | IGROV1 ovarian 43.9% | OVCAR-3 ovarian 15.2% | HS 578T breast 73.1% | NCI/ADR-RES ovarian 46.3%

CCC(C)[C@H](NC(C)=O)C(=O)N[C@@H](CCCNC(=N)N)C(=O)N[C@@H](CCCCN)C(=O)N[C@@H](CC1CCC(O)CC1)C(=O)NC(C(=O)N[C@@H](CCSC)C(=O)N[C@@H](CCCNC(=N)N)C(=O)N[C@@]1(C)CCC/C=C\CCC[C@@](C)(C(=O)NC(C(=O)N[C@@H](CCC(=O)O)C(=O)N[C@@H](CC(C)C)C(=O)N[C@H](C(=O)N[C@@H](CCC(=O)O)C(N)=O)C(C)C)[C@@H](C)O)NC(=O)[C@H](CCC(N)=O)NC(=O)[C@H](CC(C)C)NC(=O)[C@H](CC(C)C)NC1=O)[C@@H](C)O (some centres undefined)
active: HS 578T breast -7.65%
inactive: SR leukemia 98.5% | RPMI-8226 leukemia 95% | OVCAR-8 ovarian 98.4% | OVCAR-5 ovarian 115% | OVCAR-4 ovarian 100% | SK-OV-3 ovarian 98.4% | IGROV1 ovarian 100% | OVCAR-3 ovarian 104% | NCI/ADR-RES ovarian 108%

COc1ccc(/C=C2/SC(=S)NC2=O)c(OC)c1OC
inactive: SR leukemia 72.4% | RPMI-8226 leukemia 79.4% | OVCAR-8 ovarian 91.5% | OVCAR-5 ovarian 72.8% | OVCAR-4 ovarian 87.7% | SK-OV-3 ovarian 91.1% | IGROV1 ovarian 105% | OVCAR-3 ovarian 89.6% | HS 578T breast 63.6% | NCI/ADR-RES ovarian 85.2%

O=C1/C=C/[C@@H](O)[C@@H]2C[C@@H](O)C[C@H]2/C=C/CCC[C@@H](C(F)(F)F)O1
inactive: SR leukemia 102% | RPMI-8226 leukemia 97.7% | OVCAR-8 ovarian 83.2% | OVCAR-5 ovarian 107% | OVCAR-4 ovarian 75.3% | SK-OV-3 ovarian 96% | IGROV1 ovarian 105% | OVCAR-3 ovarian 69.8% | HS 578T breast 74.2% | NCI/ADR-RES ovarian 92.5%

O=C(O)COc1c(Cl)cc([N+](=O)[O-])cc1Cl
inactive: SR leukemia 82.3% | RPMI-8226 leukemia 101% | OVCAR-8 ovarian 99.3% | OVCAR-5 ovarian 95.7% | OVCAR-4 ovarian 108% | SK-OV-3 ovarian 92.3% | IGROV1 ovarian 93.6% | OVCAR-3 ovarian 113% | HS 578T breast 105% | NCI/ADR-RES ovarian 108%

Nc1cc(-c2ccncc2)c[nH]c1=O
inactive: SR leukemia 74.3% | RPMI-8226 leukemia 109% | OVCAR-8 ovarian 100% | OVCAR-5 ovarian 98.8% | OVCAR-4 ovarian 106% | SK-OV-3 ovarian 120% | IGROV1 ovarian 108% | OVCAR-3 ovarian 107% | HS 578T breast 110% | NCI/ADR-RES ovarian 104%

CN(C)CCOc1ccccc1NC1=C(Cl)C(=O)C(Nc2ccccc2OCCN(C)C)=C(Cl)C1=O
active: OVCAR-4 ovarian -99% | OVCAR-3 ovarian -96%
inactive: SR leukemia 19% | RPMI-8226 leukemia 82.7% | OVCAR-8 ovarian 26.6% | OVCAR-5 ovarian 109% | SK-OV-3 ovarian 119% | IGROV1 ovarian 10.5% | HS 578T breast 98.4% | NCI/ADR-RES ovarian 92.8%

COc1cccc(N=Nc2cccc(OC)c2)c1
inactive: SR leukemia 92.8% | RPMI-8226 leukemia 87% | OVCAR-8 ovarian 96.2% | OVCAR-5 ovarian 90.6% | OVCAR-4 ovarian 104% | SK-OV-3 ovarian 84.6% | IGROV1 ovarian 89.6% | OVCAR-3 ovarian 102% | HS 578T breast 79.8% | NCI/ADR-RES ovarian 105%

CC(C)CCN(CCC(C)C)CC(=O)Nc1ccc(S(=O)(=O)c2ccc(NC(=O)CN(CCC(C)C)CCC(C)C)cc2)cc1
inactive: OVCAR-8 ovarian 21.8% | OVCAR-5 ovarian 54.3% | OVCAR-4 ovarian 73.7% | SK-OV-3 ovarian 84.3% | IGROV1 ovarian 12.1% | OVCAR-3 ovarian 22.7% | HS 578T breast 65.3% | NCI/ADR-RES ovarian 59.3%
active: SR leukemia 3.98% | RPMI-8226 leukemia -22.4%

COc1cc(OC)c2c(=O)c(O)c(-c3ccccc3)oc2c1
inactive: SR leukemia 40.1% | RPMI-8226 leukemia 68.9% | OVCAR-8 ovarian 61.9% | OVCAR-5 ovarian 89% | OVCAR-4 ovarian 65.3% | SK-OV-3 ovarian 81.1% | IGROV1 ovarian 78.8% | OVCAR-3 ovarian 68.4% | HS 578T breast 88.9% | NCI/ADR-RES ovarian 65.9%
